What all share (format): functional
Assay [1] concerns Plasmodium falciparum. Nature of the assay: GSK_TCMDC: Inhibition of Plasmodium falciparum 3D7 in whole red blood cells, using parasite LDH activity as an index of growth. Test compounds present at 2uM.
Assay [2] deals with Plasmodium falciparum. Nature of the assay: GSK_TCMDC: Inhibition of Plasmodium falciparum Dd2 in whole red blood cells, using parasite LDH activity as an index of growth. Test compounds present at 2uM.
Another assay deals with HepG2. Nature of the assay: GSK_TCMDC: Percent inhibition of human HepG2 cell line. Test compounds present at 10uM.

Where “and” joins values, the source holds several entries; their conditions need not be identical. Identical values can stand only once.

The Inhibition is the change of the read-out against control, counted positive when it falls. A higher Inhibition goes with strong suppression. Consider `Cc1cccc(Cn2c(C(N)=O)nn(-c3ccc([N+](=O)[O-])cc3C#N)c2=S)c1`, for which the Inhibition in the assay with Plasmodium falciparum [1] came to 100%; in the assay on Plasmodium falciparum [2], 48%; in the assay with HepG2, 1%.
Turning to `O=C(O)C(F)(F)F.c1cc(CNCCN2CCNCC2)cc(-c2cccc(-c3nc4ccccc4[nH]3)c2)c1`, the values for the Inhibition in the assay with Plasmodium falciparum [1], with Plasmodium falciparum [2] and with HepG2 were 89%, 1% and 11%, respectively.
For `CCCCCCNC[C@@H](O)[C@H](Cc1ccccc1)NC(=O)c1cc(NCC)cc(N2CCCCS2(=O)=O)c1.Cl`, the Inhibition in the assay with Plasmodium falciparum [1] is listed as 100%; in the assay on Plasmodium falciparum [2] it was 98%; in the assay with HepG2 it was 5%.
Take `Cc1noc(C)c1-c1ccc2c(Nc3ccccc3C(C)(C)C)c(C(=O)NCc3ccc(C(F)(F)F)cc3)cnc2c1.Cl`: the values for the Inhibition with Plasmodium falciparum [1], in the assay with Plasmodium falciparum [2] and in the assay on HepG2 were 99%, 50% and 30%, respectively.
The matching figures for `Cc1cccc2nc(-c3ccc(-c4cccc(NC(=O)Nc5ccc(Cl)cc5)c4)s3)[nH]c12`: 100%, 52% and 25%.
Consider `NC1=NC(c2ccccc2)(c2cccc(O)c2)C(=O)N1CCCc1ccccc1` (centres undefined), for which the Inhibition in the assay with Plasmodium falciparum [1] was 85% and 98%; in the assay on Plasmodium falciparum [2], 38% and 93%; in the assay on HepG2, 0%.
For the compound `CC(C)COc1ccc(Cl)cc1Cc1ccc(-c2nc3ccc(Cl)cc3[nH]2)o1`, the Inhibition with Plasmodium falciparum [1] is recorded as 97%; in the assay with Plasmodium falciparum [2] it was 96%; with HepG2, 19%.
With `COc1cc2c(cc1NC(=O)CN1CCN(C(=O)c3ccco3)CC1)oc1ccccc12`, the Inhibition was 96% with Plasmodium falciparum [1], 96% in the assay with Plasmodium falciparum [2] and 13% in the assay with HepG2.
As to `CCN(CC)c1ccc(C(=O)Cn2ccc(=N)cc2)cc1`, the Inhibition in the assay with Plasmodium falciparum [1] was determined as 84%; in the assay with Plasmodium falciparum [2], 64%; with HepG2, 92%.
In the same order, the values of `COc1cc(NC(=O)/C=C/c2ccccc2OC(F)(F)F)cc(OCCN2CCN(CCN3CCOCC3)CC2)c1.O=C(O)C(=O)O` are 98%, 25% and 20%.
Take `O=C(Nc1cccc(-c2cccc(-c3nc4cc(F)ccc4[nH]3)c2)c1)c1ccncc1`: the Inhibition in the assay on Plasmodium falciparum [1] came to 92%; in the assay with Plasmodium falciparum [2], 24%; in the assay on HepG2, 28%.
In the same order, the values of `Cc1c(CNCCCNc2nc3cscc3[nH]2)sc(C(F)F)c1Br.Cl` are 99%, 11% and 1%.
For `O=C(CC1SC(N2N=C(c3cccs3)CC2c2ccccc2)=NC1=O)Nc1ccc(Cl)cc1` (centres undefined), the results for the Inhibition with Plasmodium falciparum [1], in the assay with Plasmodium falciparum [2] and with HepG2 were 83%, 88% and 18%, respectively.
Turning to `COc1ccc(-c2cc(C(=O)N[C@@H](CC3CCCCC3)C(=O)NCCN3CCCCC3)ccc2O)cc1`, the results for the Inhibition with Plasmodium falciparum [1], in the assay with Plasmodium falciparum [2] and in the assay on HepG2 were 98%, 72% and 3%, respectively.
The matching figures for `COc1ccc(CN(C)CCOc2ccc(NC(=O)c3cccc4c(=O)cc(-c5ccccc5)[nH]c34)cc2)cc1OC`: 98%, 44% and 13%.
Consider `c1ccc(CNc2cc(-c3ccccn3)nc(-c3ccccn3)n2)cc1`, for which the Inhibition is on record as 84% with Plasmodium falciparum [1], 89% in the assay with Plasmodium falciparum [2] and 88% in the assay on HepG2.
For the compound `CN(C)CCOc1ccc2c(c1)CN(C)CC2c1ccccc1.Cl` (centres undefined), the figures for the Inhibition with Plasmodium falciparum [1], in the assay with Plasmodium falciparum [2] and with HepG2 were 91%, 0% and 15%, respectively.
As to `O=C(N[C@@H](CC1CCCCC1)C(=O)NCCN1CCCCC1)c1ccc(O)c(-c2cccc(C(F)(F)F)c2)c1`, the Inhibition was found to be 99% in the assay on Plasmodium falciparum [1], 97% with Plasmodium falciparum [2] and 0% in the assay on HepG2.
With `CCOc1ccc(C(=O)N2CCOC(CCN3CCC(c4ccccc4)CC3)(c3ccc(Cl)c(Cl)c3)C2)cc1` (centres undefined), the Inhibition amounted to 88% in the assay with Plasmodium falciparum [1], 71% in the assay on Plasmodium falciparum [2] and 14% in the assay on HepG2.
In the same order, the values of `Cc1noc(C)c1-c1ccc2c(Nc3ccccc3C(C)(C)C)c(C(=O)NC3CCCC3)cnc2c1.Cl` are 93%, 79% and 27%.
Turning to `Cc1cc(CNCC2CCC(CNCCCc3ccccc3)CC2)ccc1O` (centres undefined), the Inhibition came out at 100% in the assay with Plasmodium falciparum [1], 0% in the assay on Plasmodium falciparum [2] and 25% in the assay on HepG2.
The matching figures for `COc1ccc(Nc2nccc(NCCNC(=O)c3cc4ccccc4s3)n2)cc1`: 98%, 7% and 6%.
Consider `CCCC(=O)NC(c1ccc(C)cc1)c1ccc2cccnc2c1O` (centres undefined), for which the Inhibition in the assay on Plasmodium falciparum [1] was determined as 88%; with Plasmodium falciparum [2], 45%; in the assay on HepG2, 52%.
For the compound `O=C(NCCCCN1CCC(c2ccc3c(c2OCc2ccncc2)CCCC3)CC1)c1ccc(-c2ccc(C(F)(F)F)cc2)cc1`, the Inhibition is listed as 100% with Plasmodium falciparum [1], 92% with Plasmodium falciparum [2] and 96% in the assay with HepG2.
Turning to `CCCN(Cc1nnc(-c2ccco2)o1)C(=O)C1CCCN(C(=O)c2ccc(Cl)cc2)C1` (centres undefined), the Inhibition in the assay with Plasmodium falciparum [1] is on record as 96%; in the assay with Plasmodium falciparum [2], 96%; with HepG2, 0%.
As to `O=C(Nc1ccc(C(=O)Oc2ccc(-c3ccccc3)cc2)cc1)N[C@@H](Cc1ccc(O)cc1)C(=O)NC1CCN(Cc2ccc(O)cc2)C1.O=C(O)C(F)(F)F` (some centres undefined), the figures for the Inhibition in the assay on Plasmodium falciparum [1], in the assay on Plasmodium falciparum [2] and in the assay on HepG2 were 94%, 60% and 0%, respectively.
For the compound `COc1ccc(C2CCN(CCCCNC(=O)c3ccc(NC(=O)c4ccc(Cl)cc4)cc3)CC2)cc1Cl`, the Inhibition amounted to 97% in the assay with Plasmodium falciparum [1], 75% in the assay on Plasmodium falciparum [2] and 28% in the assay with HepG2.
Consider `Oc1ccc(Cl)c2c1C(c1ccccc1)=NCC2`, for which the Inhibition in the assay on Plasmodium falciparum [1] was found to be 95%; in the assay with Plasmodium falciparum [2], 43%; in the assay with HepG2, 0%.
